JMJD2A Tudor inh: inhibitors of human JMJD2A Tudor domain; O75164; AlphaScreen JMJD2A-Tudor / H3K4me3 peptide binding; Potency, µM (top dose mostly 114 µM), inactives show at the top dose activity change, negative = inhibition, actives largely listed as inhibitors; 4.4% of 390,000 active; AID 504339; also: % is scaled to controls: 0 for no effect and ±100 for the full control effect; nearly all actives have a fitted effect of over 50% in size
HP1b binding inh: blocks HP1-beta chromodomain binding to methylated histone tails; P83916; AlphaScreen HP1-beta / biotin-H3K9me3 peptide binding; Potency, µM (highest dose often 114 µM), without a hit: at the top dose activity change, negative = inhibition, usual class: inhibitors; 0.56% of 390,000 active; AID 540317; also: nearly all actives have a fitted effect of over 70% in size
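AlphaScreen: HP1-beta (50 nM) preformed 30 min with biotin-H3(1-18)K9me3 peptide (50 nM) in PBS pH 7.4, 0.01% Tween-20. Compound added for 30 min at RT, then streptavidin donor/nickel chelate acceptor beads (10 ug/mL) for 30 min.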
Sfp inh: blocks B. subtilis Sfp PPTase activity | AID 1490 | 3.5% of 310,000 active | Biochemical Sfp PPTase activity, qHTS | Q9F4F7 | Potency, µM, for inactives: largest response in the series, negative = inhibition, hits mostly inhibitors;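 also: the enzyme is Sfp with the accession as filed and its product quenches rhodamine fluorescence; 0% = enzyme reaction without inhibitor and -100% = no enzyme wells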
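Fluorescence-quenching assay: 15 nM Sfp-PPTase preincubated 15 min at room temperature with compound, then 5 uM rhodamine-CoA and 12.5 uM BHQ-2-labelled YbbR peptide added. Fluorescence (ex 525/em 598 nm) read at start and after 30 min; difference gives rate.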
L3MBTL1 block: inhibitors of human L3MBTL1. 0.66% of 230,000 active. Q9Y468. Potency, µM (doses to about 57.1 µM), for inactives: top-dose activity, negative = inhibition, most hits filed as inhibitors. AlphaScreen L3MBTL1–H3K9me1 peptide binding; also: % is scaled to controls: 0 for no effect and ±100 for the full control effect; nearly all actives have a fitted effect of over 60% in size
Target sequence (Q9Y468 whole entry, looked up): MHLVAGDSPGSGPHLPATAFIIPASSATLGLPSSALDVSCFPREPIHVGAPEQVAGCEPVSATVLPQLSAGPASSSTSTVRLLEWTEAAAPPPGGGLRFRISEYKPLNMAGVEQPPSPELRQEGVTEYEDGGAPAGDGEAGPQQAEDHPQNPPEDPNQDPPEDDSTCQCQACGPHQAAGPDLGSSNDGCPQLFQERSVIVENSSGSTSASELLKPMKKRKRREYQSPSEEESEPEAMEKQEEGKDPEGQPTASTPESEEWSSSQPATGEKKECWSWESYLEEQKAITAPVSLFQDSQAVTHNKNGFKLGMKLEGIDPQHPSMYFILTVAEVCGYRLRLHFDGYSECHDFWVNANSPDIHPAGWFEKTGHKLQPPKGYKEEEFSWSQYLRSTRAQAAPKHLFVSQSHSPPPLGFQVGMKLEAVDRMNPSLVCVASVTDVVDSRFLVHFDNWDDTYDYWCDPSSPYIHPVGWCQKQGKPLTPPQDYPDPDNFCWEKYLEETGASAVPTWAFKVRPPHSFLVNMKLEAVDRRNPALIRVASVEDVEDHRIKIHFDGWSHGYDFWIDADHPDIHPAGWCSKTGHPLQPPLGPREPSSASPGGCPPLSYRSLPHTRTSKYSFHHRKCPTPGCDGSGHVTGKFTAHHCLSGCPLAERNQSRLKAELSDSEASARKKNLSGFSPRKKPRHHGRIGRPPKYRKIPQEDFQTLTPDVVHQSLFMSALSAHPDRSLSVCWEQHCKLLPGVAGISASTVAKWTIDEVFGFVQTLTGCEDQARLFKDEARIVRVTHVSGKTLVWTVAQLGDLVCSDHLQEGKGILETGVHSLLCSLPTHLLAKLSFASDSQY
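AlphaScreen proximity signal between nickel-chelate acceptor and streptavidin donor beads (final 10 ug/mL) reports binding of 50 nM L3MBTL1 to 75 nM biotin-H3 K9me1 peptide; complex incubated with compounds 30 min at room temperature; cefsulodin titration as control.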
G9a block: blocks human histone lysine methyltransferase G9a; 8.8% of 350,000 active; Potency, µM (titrated, usually from 102 µM), without a hit: at the top dose activity, negative = inhibition, actives largely listed as inhibitors; G9a H3K9 monomethylation, AlphaScreen, 2 h; Q96KQ7; AID 504332; also: % is scaled to controls: 0 for no effect and ±100 for the full control effect; nearly all actives have a fitted effect of over 75% in size
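G9a (20 nM) preincubated 15 min RT with compounds, then 500 nM biotinylated H3K9 peptide and 20 uM SAM added; 2 h RT reaction. Monomethyl-H3K9 product detected by AlphaScreen with anti-H3K9me1 antibody, streptavidin donor and anti-rabbit IgG acceptor beads.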
BAZ2B block: blocks human BAZ2B | AlphaScreen BAZ2B-H3K14Ac peptide displacement | 4.4% of 360,000 active | AID 504333 | Potency, µM (titrated, usually from 114 µM), for inactives: at the highest dose activity change, negative = inhibition, hits mostly inhibitors; also: % is scaled to controls: 0 for no effect and ±100 for the full control effect; nearly all actives have a fitted effect of over 60% in size
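Complex of BAZ2B and biotin-H3K14Ac (50 nM apiece) forms over 30 min at RT, then faces library compounds up to 110 uM for another 30 min; AlphaScreen beads added, 20 min dark incubation, luminescence read.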
Numbers without * were called inactive; ? = inconclusive; nt = not tested or not shown; ! = not active in a repeat; [ ] = another dose, or the depositor's remark. In the library only some 12% were active in any assay of this set; here they are far more common. Calls follow the shape of the dose curve; as a rule, active = well fitted curve in the direction sought with a large enough effect; inconclusive = small, poorly fitted or top-dose-only effect, or another doubt; inactive = no such curve, though single readings can be large; an effect the other way counts as inactive or inconclusive. Potency is read from the fitted curve at half-maximal effect.

SMILES	JMJD2A Tudor inh	HP1b binding inh	Sfp inh	L3MBTL1 block	G9a block	BAZ2B block
COC(=O)C(O)(c1c(C)[nH]n(-c2ccccc2)c1=O)C(F)(F)F (centres undefined)	-30%[57.1 µM]	45%	21%	-1%	32µM*	?
Cc1cc(C)cc(-n2c(C)cc(/C=C3\C(=O)NC(=O)N(C)C3=O)c2C)c1	0%[57.1 µM]	30%	-1%	-6%	0%[59 µM]	1%
CCOc1ccccc1N=Cc1c(O)n(C)c(=O)n(C)c1=O	-5%	46%	7%	nt	50µM*	1%
CCOc1cc(/C=C2\C(=O)NC(=O)N(C)C2=O)cc([N+](=O)[O-])c1O	-2%	31%	28µM*	nt	50µM*	-11%
CN(C[C@H](Cc1ccccc1)N(C[C@H](Cc1ccccc1)N(CC1(c2ccccc2)CC1)N=O)N=O)N=O	-27%	16%	1%	-13%	-6%[59 µM]	?
c1ccc2c(c1)c1cc[n+]2CCCCC[n+]2ccc(c3ccccc32)NCCCCCN1	nt	nt	-10%	nt	nt	nt
Cc1cccc(-n2c(O)c(C=Nc3ccc(Br)cn3)c(=O)[nH]c2=O)c1	10µM*	11%	-15%	37%	nt	1%
C=CCn1c(O)c(N=Nc2c(C)n(C)n(-c3ccccc3)c2=O)c(=O)[nH]c1=S	25µM*	10%	20µM*	20µM*	0.79µM*	7.1µM*
Cc1cccn2c(=O)c3c(nc12)N1CCC(Cc2ccccc2)CC1C1(C3)C(=O)N(C)C(=O)N(C)C1=O (centres undefined)	-28%	1%	32µM*	nt	?	-36%
CC(C)(C)C1CCc2onc(C(=O)O)c2C1 (centres undefined)	-5%	42%	23%	8%	0%	-19%
CN1C(=O)C(=Cc2cccnc2)C(=O)N(C)C1=O	-8%	13%	40µM*	5%	nt	-5%
COc1ccc(/C=C/C(=O)N2CC3C[C@@H](C2)Cn2c3cccc2=O)cc1OC	nt	nt	-11%	nt	nt	nt
COc1cc2c(cc1O)[C@H]1Cc3ccc(OC)c(O)c3CN1CC2	nt	nt	9%	nt	2%[21.5 µM]	nt
O=c1[nH]c(=S)[nH]c(O)c1/C=N/N1CCOCC1	6%	53%	?	11%	50µM*	0%
CCN(CC)C(=O)Oc1ccc2cc(Br)ccc2c1	96%	172%	10%	36%	108%[59 µM]	78%
C[C@@H]1C(=O)O[C@H]2CC34[C@H]5C[C@@H](C(C)(C)C)[C@]36[C@@H](OC(=O)[C@@H]6O)O[C@@]4(C(=O)O5)[C@]21O (some centres undefined)	-12%	22%	nt	5%	28%[12.7 µM]	35%
CCOC(=O)c1ccc(N2C(=O)CC(N3CC=C(c4ccc(F)cc4)CC3)C2=O)cc1 (centres undefined)	-34%	1%	32µM*	?	3.2µM*	8%
COc1cc(CN2CCN(C(=O)Cc3ccccc3)CC2)cc(OC)c1OC	7.1µM*	?	-11%	2%	25µM*	?
CNC(=O)Oc1ccccc1OC(C)C	-10%	52%	12%	nt	nt	nt
O=C(Nc1nnc(SCc2ccccc2Cl)s1)C1COc2ccccc2O1 (centres undefined)	-11%	45%	22%	nt	-8%[59 µM]	-6%
Cc1ccc(N/N=C/c2c(O)n(-c3ccccc3)c(=O)[nH]c2=O)cc1	-21%	-7%	-24%	nt	3.2µM*	-30%
COC1=CC2C3Cc4ccc(OC)c(O)c4[C@]2(CCN3C)CC1=O (some centres undefined)	nt	nt	-1%	nt	-39%[2.33 µM]	nt
C=CCSc1nc2c(c(-c3ccsc3)c1C#N)CN(C)CC2	-32%	-3%	-14%	-14%	16µM*	-36%
O=C(NC1CCCCC1)Oc1cc2oc(=O)sc2cc1Cl	-27%	39%	3.5µM*	nt	40µM*	-27%
N#CC(C#N)=NNc1ccc([N+](=O)[O-])cc1	?	?	9%	nt	32µM*	40µM*
SMILES	JMJD2A Tudor inh	HP1b binding inh	Sfp inh	L3MBTL1 block	G9a block	BAZ2B block
O=C1c2ccccc2C(=O)c2ccccc21	nt	nt	22%	nt	0%[59 µM]	nt
COc1ccccc1N1CCN(CCc2ccccc2)CC1	-6%	6%	-6%	-1%	-21%	-32%
CN1C(=O)N(C)C(=O)C2(Cc3c(nc4ccccn4c3=O)N3CCC(Cc4ccccc4)CC32)C1=O (centres undefined)	nt	nt	-1%	2%	-21%	8%
Clc1ccc(CNCCc2ccc3c(c2)OCO3)cc1	25µM*	-2%	?	nt	79µM*	45µM*
CC1CCC(N2CCN(C(=O)COc3ccccc3)CC2)CC1 (centres undefined)	4µM*	-18%	-23%	nt	11µM*	50µM*
O=c1[nH]c(=O)n(Cl)c(=O)n1Cl	nt	nt	4%	nt	18%[59 µM]	nt
CC(C)n1c(O)c(C2c3cc(Cl)ccc3Oc3[nH]c(=O)n(C(C)C)c(=O)c32)c(=O)[nH]c1=O (centres undefined)	-16%	9%	28µM*	-9%	4.5µM*	-24%
CN(C)c1ccc(/C=C/c2cc[n+](C)c3ccccc23)cc1	22µM*	45µM*	56µM*	?	?	79µM*
O=C(O)c1ccccc1SCC(=O)N1c2ccccc2Sc2ccccc21	-22%	-5%	89µM*	23%	41%[59 µM]	12%
NCC(N)C(=O)c1ccccc1 (centres undefined)	nt	nt	-3%	nt	nt	nt
CCn1cc(C=C2C(=O)N(C)C(=O)N(C)C2=O)c2ccccc21	-15%	36%	7%	-4%[2.29 µM]	3%[0.501 µM]	6%
Cn1cc(C=C(C#N)C#N)c2ccccc21	-9%	79%	5%	-10%	nt	-21%
Cc1ccc(C(=O)c2cn(CC(=O)Nc3ccc(C(C)C)cc3)c3nc(C)ccc3c2=O)cc1	?	-2%	nt	nt	-7%[59 µM]	4%[57.1 µM]
CN(C(=O)Cc1ccc(Cl)c(Cl)c1)[C@H](CN1CCCC1)c1ccccc1	nt	nt	-2%	nt	?	nt
Clc1ccc(CO[C@@H](Cn2ccnc2)c2ccc(Cl)cc2Cl)cc1	nt	nt	10%	nt	?	nt
O=P1(c2ccccc2)Nc2ccccc2N1c1ccccc1 (centres undefined)	50µM*	?	nt	nt	nt	nt
O=C1NC(=O)N(Cc2ccccc2)C(=O)/C1=C/C=C/c1ccco1	-30%	0%	?	28µM*	nt	35µM*
O=C1NC(=O)C(=Cc2cc([N+](=O)[O-])ccc2N2CCCCC2)C(=O)N1	-20%	24%	16%	nt	10%[59 µM]	-12%
CCN(CC)C(=O)/C(Cl)=C(\C)OP(=O)(OC)OC	nt	nt	6%	nt	29%[59 µM]	nt
CC1OC1P(=O)(O)O (centres undefined)	nt	nt	5%	nt	25µM*!	nt
